An excerpt weighted towards active compounds, which were near 1.5% of everything screened.
WRN helicase inh = WRN helicase (human) inhibition. WRN helicase unwinding, fluorescent forked duplex, kinetic. Potency, µM (series often up to 114 µM), without a hit: at the top dose activity change, negative = inhibition, actives largely listed as inhibitors. 360,000 tested, 0.46% active. AID 651768; further: potency means the concentration at half of the fitted maximal effect; nearly all actives have a fitted effect of over 55% in size
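Kinetic red-fluorescence monitoring (525/598 nm) tracks WRN helicase activity after 100 nM fluorophore-quencher forked duplex and 2 mM ATP are added to 20 nM enzyme pretreated 15 min at room temperature with compound.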
Tb PFK block = inhibitors of T. brucei phosphofructokinase; O15648; T. brucei PFK, ADP-Glo luminescence; Potency, µM (highest dose often 57.5 µM), inactives show top-dose activity, negative = inhibition, usual class: inhibitors; 330,000 tested, 0.17% active; AID 485367;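 further: potency means the concentration at half of the fitted maximal effect; 0% = uninhibited 1x PFK enzyme wells and -100% = no-enzyme wells; nearly all actives have a fitted effect of over 60% in size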
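Luminescent ADP detection (ADP-Glo, two-step: ATP depletion then ADP-to-ATP conversion for luciferase) reported PFK activity after 45 min room-temperature reaction of 1.25 nM enzyme with 0.5 mM F6P and 0.1 mM ATP at pH 8.0.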
Tb PGK inh = T. brucei PGK inhibition; P07378; 380,000 tested, 0.043% active; Potency, µM (series often up to 57.5 µM), without a hit: top-dose activity change, negative = inhibition, most hits filed as inhibitors; PGK/GAPDH coupled, Kinase-Glo luminescence, 60 min; further: potency means the concentration at half of the fitted maximal effect; nearly all actives have a fitted effect of over 60% in size
Target sequence (P07378 whole entry, looked up): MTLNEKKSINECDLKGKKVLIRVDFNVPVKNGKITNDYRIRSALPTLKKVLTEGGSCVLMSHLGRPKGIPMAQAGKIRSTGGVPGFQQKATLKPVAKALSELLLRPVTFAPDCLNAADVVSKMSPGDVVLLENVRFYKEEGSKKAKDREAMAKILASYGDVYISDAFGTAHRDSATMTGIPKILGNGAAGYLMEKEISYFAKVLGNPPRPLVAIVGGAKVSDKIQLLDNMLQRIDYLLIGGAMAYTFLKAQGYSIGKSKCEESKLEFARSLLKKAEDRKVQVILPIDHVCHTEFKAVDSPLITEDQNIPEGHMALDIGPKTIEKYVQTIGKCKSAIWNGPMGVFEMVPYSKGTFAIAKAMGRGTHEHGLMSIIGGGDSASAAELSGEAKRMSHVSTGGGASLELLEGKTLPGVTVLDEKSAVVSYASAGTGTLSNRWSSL
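Luminescent ATP detection (Kinase-Glo Plus) follows a 60-minute room-temperature incubation, with wells lacking PGK as controls. Buffer: 100 mM TEA (pH 7.6), 5 mM MgCl2, 0.01% Tween-20. Coupling enzyme GAPDH (100 nM final) supplies unstable 1,3-BPG in-well.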
PI5P4Ka inh = blocks human PI5P4K alpha kinase activity. PI5P4Kalpha enzyme, ADP-Glo luminescence, 60 min; active compounds read low. 330,000 tested, 1.2% active. max response, %; active means max response of -50% or lower; inconclusive means between -30% and -50%; inactive means -30% or higher; further: value at the top dose of about 77 µM
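qHTS, 1536-well: enzyme/substrate mix, compound by pin tool, 5 microM ATP final; RT 60 min; ADP-Glo reagents 1 (45 min) then 2 (30 min); luminescence.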
FEN1 inh = blocks human flap endonuclease 1; Potency, µM (top dose mostly 114 µM), for the others: at the top dose activity change, negative = inhibition, hits mostly inhibitors; P39748; 390,000 tested, 0.35% active; Recombinant FEN1 flap cleavage, fluorescence, 15 min; further: potency means the concentration at half of the fitted maximal effect; nearly all actives have a fitted effect of over 65% in size
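Reaction started by adding substrate (50 nM final) to 10 nM enzyme after 15 min room-temperature compound preincubation. Reads at 0 and 15 min, with data normalized and fitted to a four-parameter Hill equation.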
TDP1 block = TDP1 (human) enzyme inhibition. recombinant TDP1, AlphaScreen DNA substrate cleavage. Potency, µM (series often up to 130 µM), inactives show at the top dose activity change, negative = inhibition, hits mostly inhibitors. 350,000 tested, 0.28% active. AID 485290; further: potency means the concentration at half of the fitted maximal effect; nearly all actives have a fitted effect of over 40% in size
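Enzyme-compound mixtures sat 15 min at room temperature, followed by a 5 min reaction with 15 nM final substrate and 10 min with AlphaScreen beads. Recombinant human Tdp1 was used at 1 nM final.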
* marks the source's active call; other numbers are inactive results; [ ] = remark or other dose. Unless noted, the call rests on the fitted dose curve; in most records, active means well fitted curve in the direction sought with a large enough effect; inconclusive means small, poorly fitted or top-dose-only effect, or another doubt; inactive means no such curve, though single readings can be large; an effect the other way counts as inactive or inconclusive. Unless noted, on the % scale 0 is the no-effect control and ±100 the full control effect.

Results for COc1cc(/C=C/c2cc[n+](C)c3ccccc23)cc(OC)c1OC ?
FEN1 inh: -16.1%

How did CCCS(=O)(=O)NC(=O)C1(C)CCN(C(=O)COc2ccc(Cl)cc2Cl)C1 (centres undefined) do in these assays?
WRN helicase inh: 5.2%; PI5P4Ka inh: -22.3

Results for COc1ccc(/C=C2/CCC(CN3CCOCC3)C2=O)cc1 (centres undefined) ?
WRN helicase inh: 14.1µM*; Tb PGK inh: -7.5%; PI5P4Ka inh: -9.6; FEN1 inh: 9.6%

How did COc1ccc(-n2c(O)c(/C=N/NS(=O)(=O)c3cc(C)ccc3C)c3ccccc3c2=O)cc1OC do in these assays?
WRN helicase inh: 79.4µM*; Tb PFK block: 2.5%; Tb PGK inh: -3.8%; PI5P4Ka inh: -20.2; FEN1 inh: inconclusive; TDP1 block: 9.1%

What do the screens show for `Cc1nn(-c2ccc(Cl)cc2)c(Cl)c1/C=N/NC(=O)c1ccc(NS(=O)(=O)c2cccs2)cc1`?
WRN helicase inh: -21.4%; Tb PGK inh: -9.0%; PI5P4Ka inh: -65.9*; FEN1 inh: -23.6%

What do the screens show for `CC1=NN(c2ccccc2)C(=O)/C1=C/c1ccc(-c2ccc(C)c(C(=O)O)c2)o1`?
WRN helicase inh: inconclusive; Tb PGK inh: -20.4%; PI5P4Ka inh: -17.8; FEN1 inh: 17.8µM*

How did COc1ccccc1/C=C/C=N/n1c(-c2cc(-c3ccccc3)n[nH]2)n[nH]c1=S do in these assays?
WRN helicase inh: inconclusive; Tb PFK block: -8.1%; Tb PGK inh: -5.9%; PI5P4Ka inh: -51.9*; FEN1 inh: 1.9%; TDP1 block: 5.9%

What do the screens show for `NC1=NC(=O)/C(=C/c2cc(Br)c(O)c(Br)c2)S1`?
WRN helicase inh: -15.6%[11.6 µM]; Tb PFK block: 21.4%; Tb PGK inh: -4.8%; PI5P4Ka inh: -89.1*; FEN1 inh: -28.1%

What do the screens show for `Nc1ccc(S(=O)(=O)N2CCCN(S(=O)(=O)c3ccc4c(c3)OCCO4)CC2)cc1`?
TDP1 block: 0.9%

How did O=C(CCl)N1N=C(c2ccco2)CC1c1ccco1 (centres undefined) do in these assays?
WRN helicase inh: 56.2µM*; Tb PFK block: inconclusive; Tb PGK inh: -19.7%; PI5P4Ka inh: -69.9*; FEN1 inh: inconclusive; TDP1 block: -17.9%

How did Cn1c(=O)[nH]c(=O)c2c1nc(Br)n2Cc1ccc(Cl)cc1 do in these assays?
WRN helicase inh: -0.9%; Tb PGK inh: 10.1%; PI5P4Ka inh: -17.8

How did O=[N+]([O-])c1cc(-c2ccccc2)cc([N+](=O)[O-])c1O do in these assays?
WRN helicase inh: -24.1%; Tb PGK inh: -2.0%; PI5P4Ka inh: inconclusive; FEN1 inh: -13.9%

How did O=c1nc(/C=C/c2cc([N+](=O)[O-])ccc2Cl)cc(C(F)(F)F)[nH]1 do in these assays?
WRN helicase inh: -26.3%[57.1 µM]; Tb PFK block: 3.3%; Tb PGK inh: inactive; PI5P4Ka inh: -8.7; FEN1 inh: 4.3%; TDP1 block: 3.6%

What do the screens show for `S=C1SCN(Cc2ccccc2)CN1Cc1ccco1`?
WRN helicase inh: -5.9%[11.6 µM]; Tb PGK inh: -9.7%; PI5P4Ka inh: -75.4*

Results for COc1ccc(NC(=S)NC(=O)/C=C/c2ccc(F)cc2)cc1 ?
WRN helicase inh: 2.8%; Tb PFK block: 0.6%; Tb PGK inh: -5.3%; PI5P4Ka inh: 2.6; FEN1 inh: -1.0%

Results for O=C(N1CCc2ccc(S(=O)(=O)N3CCN(S(=O)(=O)c4ccc5c(c4)OCCO5)CC3)cc2C1)C(F)(F)F ?
TDP1 block: 0.5%

Results for COc1cc2c(NC3CCN(C)CC3)nc(N3CCCN(C)CC3)nc2cc1OCCCCCN(C)C ?
FEN1 inh: 22.4µM*

What do the screens show for `O=C(C1Cc2ccccc2CN1C(=O)c1ccccc1)N1CCN(c2ccccc2)CC1` (centres undefined)?
WRN helicase inh: -7.0%[11.6 µM]; Tb PFK block: -21.9%; Tb PGK inh: -15.9%; PI5P4Ka inh: -23.9; FEN1 inh: 0.7%; TDP1 block: 35.5µM*

Results for CCC(C)(C)C1CCc2c(sc(NC(=O)C3c4ccccc4Oc4ccccc43)c2C(N)=O)C1 (centres undefined) ?
Tb PGK inh: inactive; FEN1 inh: 0.5%; TDP1 block: 2.1%

Results for O=C([C@@H]1CC=C[C@@H]2CCN(C3CCCCC3)C(=O)[C@@H]21)N1CCOCC1 ?
FEN1 inh: -14.3%

What do the screens show for `COc1ccc(Nc2cccccc2=O)cc1`?
WRN helicase inh: -4.6%; Tb PFK block: -0.7%; Tb PGK inh: -3.8%; PI5P4Ka inh: -1.8; FEN1 inh: -9.8%; TDP1 block: 4.4%

Results for COc1ccc(CC(=O)n2[nH]c(=O)c3ccccc3c2=O)cc1OC ?
WRN helicase inh: 5.5%; Tb PFK block: -6.5%; Tb PGK inh: -2.1%; PI5P4Ka inh: 1.7; FEN1 inh: 0.8%; TDP1 block: 5.7%

Results for O=C(Cn1cnnn1)OCC(=O)c1ccc(Cl)s1 ?
WRN helicase inh: -9.0%[11.6 µM]; Tb PFK block: 4.0%; Tb PGK inh: -19.8%; PI5P4Ka inh: -66.2*; FEN1 inh: -11.4%; TDP1 block: 0.0%

Results for Oc1ccc2ccccc2c1/C=N/c1nc2c(s1)CCCC2 ?
WRN helicase inh: -18.7%; Tb PFK block: -6.1%; Tb PGK inh: -12.6%; PI5P4Ka inh: -12.0; FEN1 inh: -23.5%; TDP1 block: 3.8%

How did COc1cccc(OCC(O)CN2CCC(CN3C(=O)c4cccc5cccc(c45)C3=O)CC2)c1 (centres undefined) do in these assays?
WRN helicase inh: 56.5%; Tb PFK block: -4.6%; Tb PGK inh: -8.3%; PI5P4Ka inh: -5.1; FEN1 inh: 28.2µM*; TDP1 block: -2.5%

What do the screens show for `O=[N+]([O-])c1ccc(O)c(/C=N/Nc2nc3ccccc3[nH]2)c1`?
WRN helicase inh: -7.1%; Tb PFK block: 1.6%; Tb PGK inh: -3.2%; PI5P4Ka inh: 5.7; FEN1 inh: 5.0%; TDP1 block: 10.3%

How did CC(C)(C)OC(=O)CC(=O)NNC(=O)c1cc2ccccc2[nH]1 do in these assays?
TDP1 block: -0.5%

Results for Fc1ccc(-[n+]2nc(Nc3ccccc3)sc2-c2c(Cl)cccc2Cl)cc1 ?
WRN helicase inh: -2.2%; Tb PFK block: 3.1%; Tb PGK inh: -1.2%; PI5P4Ka inh: -14.0; FEN1 inh: 3.5%

What do the screens show for `CCOc1ccc(NC(=O)c2cccc(-n3cccc3)c2)cc1S(=O)(=O)N1CCOCC1`?
Tb PFK block: inconclusive; TDP1 block: 0.794µM*

Results for COc1cc(/C=C2\C(=N)N3N=C(S(C)(=O)=O)SC3=NC2=O)ccc1OCCOc1ccccc1C ?
WRN helicase inh: 50.1µM*; Tb PFK block: 2.4%; Tb PGK inh: inconclusive; PI5P4Ka inh: -56.6*; FEN1 inh: -20.0%
